# Compounds with a hit are over-represented: about 19% of the library has one in this group of screens.
# HT1080-NT tox = qHTS for induction of synthetic lethality in tumor cells producing 2HG: qHTS for the HT-1080-NT fibrosarcoma cell line | HT-1080-NT fibrosarcoma viability, CellTiter-Glo ATP luminescence, 48 h | Potency, µM (doses to about 46.1 µM), inactives show at the top dose activity, negative = less viability, most hits filed as cytotoxic | 360,000 tested, 1.6% active;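 further: NT is the 2HG producing partner of a matched IDH1 knockdown line; potency means the concentration at half of the fitted maximal effect; 0% = DMSO-treated cells and -100% = media-only wells without cells; nearly all actives have a fitted effect of over 55% in size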
#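 Viability of the 2HG-overproducing fibrosarcoma line after 48 hours of compound exposure at 37 degrees C was determined by luminescence with CellTiter-Glo, and concentration-effect curves were then fitted and categorized.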
# TDP1 cell CPT = qHTS for Inhibitors of human tyrosyl-DNA phosphodiesterase 1 (TDP1): qHTS in cells in presence of CPT | chicken DT40 Tdp1-/-;hTDP1 cells + 20 nM CPT, ATP luminescence, 48 h | Potency, µM (series often up to 46.2 µM), without a hit: top-dose activity change, negative = growth inhibition, actives largely listed as inhibitors | 420,000 tested, 12% active; further: potency means the concentration at half of the fitted maximal effect; nearly all actives have a fitted effect of over 55% in size
#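 Cell growth measured by CellTiter-Glo luminescence after a minimum 48 h, 37 C compound exposure with 20 nM CPT in Tdp1-knockout DT40 cells stably expressing hTDP1, seeded 400/well; qHTS titration format.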
# IL1B secr inh = qHTS for Inhibitors of Inflammasome Signaling: IL-1-beta AlphaLISA Primary Screen; AID 743279, 2014; 360,000 tested, 4.7% active; activity change, % at 57.5 µM; THP-1 LPS/ATP IL-1B secretion, AlphaLISA, 16 h; hits give low values; in the data active means activity change below about -50%; inconclusive means mostly about -30% to -49%
#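 THP-1 cells pretreated 1 hr with compounds (up to 57.5 uM final), then stimulated with LPS (250 ng/mL final) plus ATP (1.25 mM final); secreted IL-1B measured by AlphaLISA after 16 hr, decreased signal indicating inhibition.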
# DT40 TDP1 no CPT = qHTS for Inhibitors of human tyrosyl-DNA phosphodiesterase 1 (TDP1): qHTS in cells in absence of CPT; DT40 Tdp1-/- hTDP1 cells, no CPT, ATP luminescence, 48 h; Potency, µM (titrated, usually from 46.2 µM), inactives show top-dose activity change, negative = growth inhibition, actives largely listed as inhibitors; 420,000 tested, 15% active; AID 686978, 2013; further: potency means the concentration at half of the fitted maximal effect; nearly all actives have a fitted effect of over 55% in size
#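 Growth kinetics read by CellTiter-Glo luminescence after ≥48 hr at 37 °C. Cells: DT40 Tdp1-/- stably carrying human TDP1, 400 per well, compound exposure in the absence of CPT (DMSO vehicle).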
# HT1080 IDH1KD tx = qHTS for induction of synthetic lethality in tumor cells producing 2HG: qHTS for the HT-1080-IDH1KD cell line | HT-1080 IDH1 knockdown viability, ATP luminescence, 48 h | Potency, µM (series often up to 46.1 µM), for inactives: top-dose activity, negative = toxicity, usual class: cytotoxic | 360,000 tested, 2% active;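 further: potency means the concentration at half of the fitted maximal effect; 0% = DMSO wells and -100% = cell-free medium wells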
#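 CellTiter-Glo luminescence after 48 h compound exposure at 37 degrees C of IDH1-knockdown HT-1080 cells in 5% FBS RPMI. %Activity scaled between DMSO wells and cell-free media wells, with curves fitted and assigned curve classes.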
# Active calls of the source: *; ? = inconclusive; nt = no result given; ! = repeats disagree; [ ] = remark or other dose. Unless noted, the call rests on the fitted dose curve; in most records, active means well fitted curve in the direction sought with a large enough effect; inconclusive means small, poorly fitted or top-dose-only effect, or another doubt; inactive means no such curve, though single readings can be large; an effect the other way counts as inactive or inconclusive. Unless noted, on the % scale 0 is the no-effect control and ±100 the full control effect.
SMILES,HT1080-NT tox,TDP1 cell CPT,IL1B secr inh,DT40 TDP1 no CPT,HT1080 IDH1KD tx
CCOC(=O)c1cnc(-n2nc(C)cc2C)nc1NCc1ccccc1,0.5%,3.26µM*,-111.4*,5.17µM*,-3.3%
O=C(N=Nc1c(O)n(Cc2ccccc2)c2ccccc12)c1ccncc1,?,?,76.4,?,?
COc1ccc(-c2noc(CN(C(=O)c3ccc(C)cc3C)C(C)C)n2)cc1,nt,23.1µM*,nt,14.6µM*,nt
Cc1ccc(S(=O)(=O)N(C)C)cc1NC(=O)c1cccnc1Oc1ccccc1,5.8%,-17.7%,-21.0,?,0.2%
COc1ccc(-c2cc(C(=O)Nc3ccc(NC(C)=O)cc3)[nH]n2)c(C)c1,?,?,-22.0,-19.3%,4.9%
Cc1c(N2C(=O)/C(=C/c3ccc(N(C)C)cc3)N(C)C2=S)c(=O)n(-c2ccccc2)n1C,-8.5%,4.3%,-21.7,-21.4%,-4.0%
COc1cc(/C=N/NC(=O)c2ccc(CSc3nc4ccccc4[nH]3)cc2)ccc1O,-18.4%,?,-16.2,?,-17.3%
COc1ccccc1-n1cc([C@@H]2C[C@H]3CN(c4ccccc4)C(=O)[C@]34CCCN24)cn1,?,-6.9%,-78.4*,2.7%,5.8µM*
O=C(NCCc1ccccc1)N1c2ccccc2Sc2ccccc21,?,?,-10.6,16.4µM*,?
O=C1C=C(N2CCN(c3ccccn3)CC2)C(=O)c2c(O)ccc(O)c21,-6.0%,1.46µM*,-15.1,4.11µM*,-27.0%
Cc1ccc(CNc2ncnc3c2cnn3C2CCCCO2)cc1 (centres undefined),2.2%,-10.9%,-5.2,-24.4%,0.7%
COCCn1c(N)c(N(Cc2ccccc2)C(=O)CSCC(=O)Nc2ccc(C)cc2)c(=O)[nH]c1=O,-6.1%,0.6%,0.4,-2.0%,-1.4%
CC(Oc1ccccc1)C(=O)Nc1ccccc1C(=O)OCc1cc(=O)n2nc(C(C)C)sc2n1 (centres undefined),nt,?,nt,20.6µM*,nt
Nc1c2c(nn1-c1ccccc1)CCC2,0.0%,?,-1.8,-7.6%,-2.3%
CC(C)Nc1nc(Nc2ccc(Cl)cc2F)c2sccc2n1,?,20.6µM*,-1.4,20.6µM*,?
COc1cc(CNC(C)c2ccccc2)cc(Br)c1OCc1ccccc1 (centres undefined),16.4µM*,-94.0%,-87.7*,9.2µM*,?
COC(=O)[C@@]1(C)[C@H]2C(=O)N(Cc3ccccc3)C(=O)[C@H]2[C@H]2CN=C(SCc3ccc(C)cc3)N21,11.2%,?,5.8,?,-1.3%
C[C@@H]1CN([C@H](C)CO)S(=O)(=O)c2ccc(Br)cc2O[C@H]1CN(C)C(=O)C1CCCCC1,-12.4%,25.9µM*,11.2,13µM*,-10.7%
Cc1ccc(S(=O)(=O)N2CCN(C(=O)COC(=O)C3CCC3)CC2)cc1,-3.3%,6.7%,16.7,-12.3%,15.1%
CCCCc1cc(O)c(CCCC)c(O)c1,?,20.6µM*,?,13µM*,?
CCCCCCc1cc2cc(C(=O)Nc3cccc(OC)c3)c(=O)oc2cc1O,9.2%,2.59µM*,-24.8,3.66µM*,4.9%
CCOC(=O)c1cnc(SCC(=O)Nc2cc(OC)cc(OC)c2)nc1N,-28.4%,8.2µM*,35.9,8.2µM*,?
COc1ccccc1-n1c(SCC(=O)Nc2ccc(Br)cc2)nc(O)cc1=O,-13.5%,17.3%,21.4,-1.0%,-18.5%
N=c1oc2cc(O)ccc2cc1C(=O)Nc1ccc(F)cc1,-2.3%,?,-55.6*,?,-9.0%
CC(=O)N[C@@H](Cc1c[nH]c2ccccc12)C(=O)NCc1ccccc1,-7.5%,-0.4%,21.8,-23.8%,4.5%
SMILES,HT1080-NT tox,TDP1 cell CPT,IL1B secr inh,DT40 TDP1 no CPT,HT1080 IDH1KD tx
CC(C)CC(=O)Nc1nc2ccc(S(=O)(=O)N3CCOCC3)cc2s1,9.2µM*,13µM*,12.9,20.6µM*,18.4µM*
CC(=O)Nc1ccc(S(=O)(=O)N2CCN(c3cc4c(cc3[N+](=O)[O-])n(C)c(=O)n4C)CC2)cc1,-11.0%,?,-11.1,18.4µM*,?
COCCN(Cc1ccccc1)C(=O)Cc1ccc(OC)c(S(=O)(=O)N2CCOCC2)c1,21.2%,-27.1%,6.7,?,15.0%
COCCn1ccc2c(OCC(=O)Nc3cccc(OC)c3)cccc2c1=O,nt,?,nt,14.6µM*,nt
O=C1CN(C(=O)c2ccc(Cl)c([N+](=O)[O-])c2)c2ccccc2N1,4.6%,-18.7%,-78.3*,-6.5%,14.2%
Cc1ccc(N)cc1NC(=O)CN1CCOCC1,6.1%,0.2%,13.4,3.5%,-0.2%
C#C[C@]1(O)CC[C@H]2[C@@H]3CCC4=CC(=O)CC[C@@H]4[C@H]3CC[C@@]21C,-0.1%,?,12.1,?,-12.0%
Cc1cc(C)n(-c2nc(C)nc(NCc3ccccc3)n2)n1,-3.2%,25.9µM*,15.1,18.4µM*,-2.6%
Cc1ccccc1NC(=O)C(Cl)=C(Cl)Cl,?,20.6µM*,-97.0*,23.1µM*,?
COc1ccc(C2NCCc3c2[nH]c2ccccc32)cc1CSc1nc2ccccc2s1 (centres undefined),23.1µM*,?,-15.1,?,23.1µM*
COC(=O)c1ccccc1SCC(=O)Nc1ccc(N2CCOCC2)cc1,0.6%,-6.9%,-24.6,-2.9%,-1.3%
NS(=O)(=O)c1ccc(CCNC(=O)Cc2ccc(Cl)cc2)cc1,8.9%,10.2%,1.2,-3.0%,-0.6%
Clc1ccccc1-c1cnc2sc(NCc3ccc4c(c3)OCO4)nn12,?,?,-5.6,14.6µM*,?
CSc1ccc(C(=O)C2CCCN(Cc3cccc4nccnc34)C2)cc1 (centres undefined),-6.4%,14.6µM*,-19.9,?,-21.0%
Cc1ccc(Nc2ncnc3c2nnn3Cc2ccccc2)cc1,-7.0%,17.6%,2.5,-32.7%,-14.0%
COc1ccc(NC2CCCN(C(=O)Cn3ccc(C)n3)C2)cc1OC (centres undefined),0.0%,8.5%,1.2,-0.2%,-0.1%

# Source: PubChem BioAssay
